# Most compounds without a hit are left out; they make up all but 3.2% or so of the library.
# GDH-TPI counter-1 – GDH-TPI coupling enzyme inhibitors, primary screen, artefact control for M. tuberculosis FBA inhibitor project, biochemical, absorbance, full deck; inhibition, % at 4.8 µM; GDH-TPI coupled enzyme counterscreen, NADH absorbance; 360,000 tested, 1.2% active; in the data active = inhibition above about 30%;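 note: 0% = DMSO wells and 100% = wells lacking the enzyme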
# Mtb betalactam – beta-lactam sensitization of Mtb H37Rv, H37Rv. 330,000 tested, 0.27% active. inhibition, % at 25 µM. M. tuberculosis H37Rv growth with meropenem, percent inhibition; call rule not given here;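 note: growth measured after seven days incubation then overnight dye step; 0% = bacteria only wells and 100% = bacteria with antibiotic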
# Rv3671c inh – Rv3671c serine protease inhibitors, primary screen, biochemical, fluorescence polarization, M. tuberculosis H37Rv; P9WHR9; 320,000 tested, 0.048% active; inhibition, % at 5.96 µM; in the data active = inhibition above about 38%;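 note: extracellular domain of Rv3671c used as enzyme; 0% = enzyme with DMSO and 100% = no enzyme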
# PriA SSB inh – inhibitors of Klebsiella pneumoniae PriA binding to SSB C-terminal tail, primary screen, biochemical, AlphaScreen; inhibition, % at 33 µM; 430,000 tested, 0.6% active; AlphaScreen SSBct-PriA binding, biotinylated peptide; PriA–SSB C-terminal tail interaction (Klebsiella pneumoniae); in the data active = inhibition mostly above about 37%, no sharp cut-off; inactive = mostly below about 20%;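 note: plate controls were negative control peptide for no effect and reference peptide for full effect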
# UGM FP inh – M. tuberculosis UGM enzyme inhibitors, primary screen, biochemical, fluorescence polarization, single point; purified UGM, fluorescence polarization probe displacement; inhibition, % at 10 µM; 320,000 tested, 0.06% active; in the data active = inhibition above about 10%, passing the limit was not always enough
# Target sequence (P9WIQ1 whole entry, looked up): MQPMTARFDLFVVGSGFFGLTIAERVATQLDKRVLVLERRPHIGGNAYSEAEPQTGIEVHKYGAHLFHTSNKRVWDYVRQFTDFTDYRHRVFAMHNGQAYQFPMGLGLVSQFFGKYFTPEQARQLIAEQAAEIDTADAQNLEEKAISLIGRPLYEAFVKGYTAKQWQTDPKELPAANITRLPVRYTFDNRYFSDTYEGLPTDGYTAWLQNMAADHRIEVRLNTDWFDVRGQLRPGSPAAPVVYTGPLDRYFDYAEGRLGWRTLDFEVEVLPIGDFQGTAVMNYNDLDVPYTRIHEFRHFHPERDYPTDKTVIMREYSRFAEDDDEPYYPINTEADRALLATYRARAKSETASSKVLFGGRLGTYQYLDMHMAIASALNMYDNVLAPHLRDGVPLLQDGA
# FBA Mtb inh – Mtb FBA enzyme inhibitors, primary screen, biochemical, fluorescence, strain H37Rv; Fructose-bisphosphate aldolase (Mycobacterium tuberculosis (strain ATCC 25618 / H37Rv)), …; purified M. tuberculosis FBA, fluorescence read-out; inhibition, % at 1 µM; 360,000 tested, 2.3% active; AID 588726, 2011;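 note: 0% = vehicle and 100% = reference inhibitor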
# Mtb FBA inh conf – M. tuberculosis aldolase blockers, biochemical, fluorescence, strain H37Rv, confirmation. shares compounds with FBA Mtb inh. purified M. tuberculosis FBA, fluorescence read-out. inhibition, % at 1 µM. 5,600 tested, 78% active;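 note: 0% = vehicle wells and 100% = reference inhibitor wells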
# GDH-TPI counter-2 – GDH-TPI coupling enzyme inhibitors, artefact control for M. tuberculosis FBA inhibitor project, biochemical, fluorescence, high throughput. shares compounds with FBA Mtb inh. GDH-TPI coupled enzyme counterscreen. inhibition, % at 1 µM. 5,600 tested, 81% active. AID 652141, 2013; in the data active = inhibition above about 10%
# * marks the source's active call; other numbers are inactive results; ? = inconclusive; nt = not tested or not shown; + = active, no number. Cut-off read from the data, not from the text of the source, unless noted: active = inhibition above about 27%; inactive = the rest.
SMILES,GDH-TPI counter-1,Mtb betalactam,Rv3671c inh,PriA SSB inh,UGM FP inh,FBA Mtb inh,Mtb FBA inh conf,GDH-TPI counter-2
Cc1cc(OC(C)C(=O)NC2CCN(Cc3ccccc3)CC2)c2c(C)cc(=O)oc2c1 (stereo not drawn),1,1,-6,7,-1,10,nt,nt
CCOc1ncnc2c1[nH]c1ccccc12,14,-3,4,-1,0,37*,35*,28*
O=C(Nc1cc(S(=O)(=O)N2CCCCC2)ccc1O)c1ccccc1NS(=O)(=O)c1ccc(F)cc1,3,6,-28,1,-1,11,nt,nt
O=S(=O)(c1cccnc1)N1CCN(C[C@H](O)c2ccco2)CC1,nt,nt,nt,-3,nt,nt,nt,nt
N=c1c(C(=O)NC2CCCCC2)cc2c(=O)n3ccccc3nc2n1Cc1ccccc1,0,9,-5,-4,?,55*,167*,134*
CCOC(=O)c1cnc2sc3c(n2c1=O)CCCC3,23,15,-12,-10,4,108*,53*,45*
Cc1cc(=O)oc2cc(OCC(O)Cn3ccnc3)ccc12 (stereo not drawn),27,-2,7,-4,0,43*,10,-1
Cc1ccc(Cn2c(C3CCCN3c3nc(-c4ccc(F)cc4)cs3)nc3cc(C(=O)NCCCO)ccc32)cc1 (stereo not drawn),9,-12,-1,-3,1,70*,9,5
COCCCn1c(N)c(C(=O)NCc2ccco2)c2nc3ccccc3nc21,nt,-9,-81,-11,-4,nt,nt,nt
COc1ccc(OC)c(Nc2nc(CC(=O)N3CCN(Cc4ccc5c(c4)OCO5)CC3)cs2)c1,nt,nt,nt,29,nt,nt,nt,nt
COCCCNC(=S)N(CCO)Cc1cc2cc3c(cc2[nH]c1=O)OCO3,21,53,nt,0,-2,31*,+,+
O=C1Nc2ccc(S(=O)(=O)O)c3cccc1c23,nt,nt,nt,5,nt,nt,nt,nt
CCNC(=O)NC(=O)C(C)OC(=O)c1oc2ccc(OC)cc2c1C (stereo not drawn),22,-5,2,-13,-1,44*,2,-5
O=c1oc2cccnc2n1CCS(=O)(=O)c1ccc(F)cc1,8,-3,-4,-3,1,39*,4,1
CCC(=O)c1cc2c(C)cc(=O)oc2c(C)c1O,7,-5,-3,-6,1,3,nt,nt
Cc1ccccc1CNC(=O)C1CCCN(c2nnc(C)c3c(C)n(-c4ccccc4)nc23)C1 (stereo not drawn),1,-3,-4,-8,4,28*,111*,105*
Cc1ccccc1N(C(=O)c1snc(C(N)=O)c1N)C(C(=O)NCC1CCCO1)c1ccc(F)cc1 (stereo not drawn),0,10,0,1,2,55*,3,0
Cc1[nH]nc2c1C(c1ccsc1)C1=C(CC(C)(C)CC1=O)N2 (stereo not drawn),23,1,5,-11,4,55*,51*,38*
N=c1c(C(=O)NC2CCCC2)cc2c(=O)n3ccccc3nc2n1C1CCCCC1,8,-13,-4,-5,2,64*,49*,41*
COc1ccc(N2CCN(C(=O)CSc3ncccc3-c3nc4ccccc4[nH]3)CC2)cc1,-4,-11,-9,0,0,13,nt,nt
Nc1c(C(=O)NCc2ccc(F)cc2)nnn1Cc1ccccc1,nt,nt,nt,7,nt,nt,nt,nt
CCCCC(=O)Nc1ccc2c(c1)nc1n2CCSC1,4,8,-4,3,0,4,nt,nt
O=C(CCN1C(=O)c2cccc3cccc(c23)C1=O)NC1CCS(=O)(=O)C1 (stereo not drawn),30,-7,6,0,0,39*,+,+
Cc1ccc(S(=O)(=O)c2cc3c(=O)n4ccccc4nc3n(CC3CCCO3)c2=N)cc1C (stereo not drawn),12,-5,-2,-5,-3,37*,92*,63*
COc1ccc2sc(Nc3nc4ccc5sc(C)nc5c4s3)nc2c1,nt,nt,nt,-9,nt,nt,nt,nt
SMILES,GDH-TPI counter-1,Mtb betalactam,Rv3671c inh,PriA SSB inh,UGM FP inh,FBA Mtb inh,Mtb FBA inh conf,GDH-TPI counter-2
O=C(Nc1ccc2c(c1)C(=O)NC2=O)c1ccccc1,-3,3,0,-13,0,41*,198*,123*
O=C1Nc2ccccc2O/C1=C\c1ccccc1,16,5,5,-8,-5,30*,160*,102*
O=C(COc1ccc2c(-c3ccccc3)cc(=O)oc2c1)NCCCn1ccnc1,17,-6,0,0,2,4,nt,nt
CCC1C2CN(C(C)=O)CC=C2C(C#N)=C(N)C1(C#N)C#N (stereo not drawn),6,-3,-1,29,3,6,nt,nt
Cc1cccc(C(N)=NOC(=O)CCCc2ccccc2)c1,nt,nt,nt,-48,nt,nt,nt,nt
O=S(=O)(Nc1ccc2oc(-c3ccccc3)nc2c1)c1ccccc1,4,34,-39,13,0,50*,141*,112*
COc1ccc(S(=O)(=O)N2CCC(Cc3ccccc3)CC2)cc1[N+](=O)[O-],nt,nt,nt,-8,nt,nt,nt,nt
Cc1ccccc1NC(=S)NCc1ccco1,4,8,-3,-8,-1,-2,nt,nt
Fc1cccc(Cl)c1CSc1ncc(-c2ccccc2)[nH]1,nt,nt,nt,23,nt,nt,nt,nt
Cc1cccc(C)c1C(O)c1ncc(-c2cccc3ccccc23)[nH]1 (stereo not drawn),9,nt,nt,nt,nt,56*,5,-1
Cc1ccc(N2CC(=O)N(NC(=O)c3sc4nc(C)cc(C)c4c3N)CC2=O)cc1,6,-1,10,-3,1,48*,59*,47*
O=C1c2ccccc2C(=O)c2cc(S(=O)(=O)N3CCN(C(=O)c4ccco4)CC3)ccc21,nt,nt,nt,-12,nt,nt,nt,nt
CCC(CO)Nc1ncnc2c1cnn2-c1ccc(OC)cc1 (stereo not drawn),-3,-1,7,115*,1,30*,63*,52*
CC(C)N(C(=O)CSc1n[nH]c(=O)n1CCc1ccccc1)C(C)C,-6,-4,1,-3,-2,-1,nt,nt
COc1cc(C(=O)NN=C(c2ccccc2)c2ccccn2)cc(OC)c1OC,nt,nt,nt,-5,nt,nt,nt,nt
O=C(Nc1ccc(-c2nc3ccccc3[nH]2)cc1)c1ccccc1NS(=O)(=O)c1ccc(F)cc1,31*,6,-108,1,3,87*,+,+
O=C1C(Cc2ccccc2)SC(=NN=Cc2ccco2)N1c1ccccc1 (stereo not drawn),nt,nt,nt,1,nt,nt,nt,nt
O=C(C1COc2ccccc2O1)N1CCN(Cc2ccccc2)CC1 (stereo not drawn),5,6,-7,-14,-1,4,nt,nt
COc1ccc(C2C3=C(CC(C)(C)CC3=O)Nc3nc(C)nn32)cc1OC (stereo not drawn),12,8,7,0,-2,36*,+,+
O=C(NN=Cc1ccccn1)c1ccc(NN=Cc2ccccn2)cc1,nt,nt,nt,-1,nt,nt,nt,nt
COc1cc2c(cc1O)C[C@H]1c3c(cc(O)c(OC)c3-2)CCN1C,4,-1,6,22,-1,47*,32*,23*
